In PubChem BioAssay (EPA / NIEHS):
Where “and” joins values, the source holds several entries; their conditions need not be identical. Equal entries are not always repeated. Inconclusive results are not listed. Calls of active or inactive are those of the source. Rule for the calls, unless noted: active = hit-call score of the fitted dose curve at least 0.9, where 1 is the maximum; inactive = score below 0.9.

Tests used:
[1] = molecular target: Nuclear respiratory factor 1 (Homo sapiens) (UniProt Q16656); assay: ATG_NRF1_CIS: Attagene CIS-FACTORIAL HepG2 Assay for human Nuclear Respiratory Factor 1 (NRF1) Orphan Gene (AID 2282987); settings: HepG2 NRF1 cis-element reporter, Attagene multiplex; actives raise or lower the signal
Sequence of Nuclear respiratory factor 1 (Homo sapiens) (Q16656 whole entry, looked up): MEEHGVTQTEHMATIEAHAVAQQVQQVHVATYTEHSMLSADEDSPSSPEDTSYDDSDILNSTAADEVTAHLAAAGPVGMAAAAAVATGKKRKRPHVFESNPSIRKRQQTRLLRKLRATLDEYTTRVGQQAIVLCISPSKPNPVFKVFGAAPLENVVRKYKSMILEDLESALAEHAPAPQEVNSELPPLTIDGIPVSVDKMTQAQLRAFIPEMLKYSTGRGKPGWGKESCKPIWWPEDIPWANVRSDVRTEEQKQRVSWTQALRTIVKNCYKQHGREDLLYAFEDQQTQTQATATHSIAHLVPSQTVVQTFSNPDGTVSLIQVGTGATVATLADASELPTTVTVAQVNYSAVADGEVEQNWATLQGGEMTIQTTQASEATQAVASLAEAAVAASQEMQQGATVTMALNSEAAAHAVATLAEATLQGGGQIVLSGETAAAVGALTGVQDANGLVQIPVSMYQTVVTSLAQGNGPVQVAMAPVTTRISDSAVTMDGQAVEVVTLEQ
Summary of the method: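 Multiplexed cis-reporter assay, HepG2 cells, 24 h treatment. Total RNA → oligo(dT) RT → PCR with reporter-specific primers → 6-FAM primer extension → HpaI cut → CE. Bidirectional fit vs DMSO.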

[2] = ATG_NFI_CIS: Attagene CIS-FACTORIAL HepG2 Assay for human Nuclear Factor I (NFI) (AID 2282989); settings: HepG2 cis-regulatory reporter, NFI response element transcription; actives raise or lower the signal
Summary of the method: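 Multiplexed cis-reporter system in human HepG2 cells reports native TF activity as reporter mRNA induction 24 h post-dose. Fragments labelled with 6-FAM, HpaI-digested and resolved by capillary electrophoresis; activity fitted both directions versus DMSO.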

[3] = molecular target: Myc proto-oncogene protein (Homo sapiens) (UniProt P01106); assay: ATG_Myc_CIS: Attagene CIS-FACTORIAL HepG2 Assay for human Myelocytomatosis (Myc) Proto-Oncogene Transcription Factor (AID 2282990); settings: HepG2, Attagene cis-reporter transcription factor activity; actives raise or lower the signal
Sequence of Myc proto-oncogene protein (Homo sapiens) (P01106 whole entry, looked up, the tested form may be a part): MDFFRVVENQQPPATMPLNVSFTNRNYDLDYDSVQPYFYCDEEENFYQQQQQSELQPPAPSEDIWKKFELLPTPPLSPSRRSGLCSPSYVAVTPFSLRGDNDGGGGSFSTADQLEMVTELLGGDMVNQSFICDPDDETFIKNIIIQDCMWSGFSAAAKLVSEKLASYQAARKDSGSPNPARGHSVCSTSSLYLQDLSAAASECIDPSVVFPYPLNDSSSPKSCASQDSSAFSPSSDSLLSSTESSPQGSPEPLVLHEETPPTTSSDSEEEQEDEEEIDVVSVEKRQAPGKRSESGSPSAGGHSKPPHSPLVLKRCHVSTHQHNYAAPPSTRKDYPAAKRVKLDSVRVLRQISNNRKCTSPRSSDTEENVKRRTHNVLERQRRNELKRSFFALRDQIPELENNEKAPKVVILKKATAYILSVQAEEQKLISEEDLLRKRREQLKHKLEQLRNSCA
Summary of the method: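 Fluorescence intensity of reporter-specific cDNA fragments, separated by capillary electrophoresis, gives the signal. Transfected HepG2 cells carrying cis-promoter reporter constructs are incubated with compound for 24 h; DMSO serves as baseline.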

[4] = ATG_NF_kB_CIS: Attagene CIS-FACTORIAL HepG2 Assay for human Nuclear Factor Kappa B (NF-kB) (AID 2282991); settings: HepG2 Attagene cis-factorial NF-kB reporter mRNA; actives raise or lower the signal
Summary of the method: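 Transient MRTU transfection of human HepG2 liver cells → 24 h chemical exposure → total RNA, oligo(dT) RT → PCR, 6-FAM primer extension, HpaI digest 2 h 37 C → CE fragment analysis. Bidirectional fitting, DMSO negative control.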

[5] = ATG_NRF2_ARE_CIS: Attagene CIS-FACTORIAL HepG2 Assay for human Nuclear Factor Erythroid 2 Related Factor 2 (NFR2) response to Antioxidant Response Elements (ARE) (AID 2282992); settings: HepG2 Attagene ARE/NRF2 reporter, transcription factor activity; actives raise or lower the signal;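 for AC50: reporter mRNA level measured by RT-PCR and capillary electrophoresis fluorescence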
Summary of the method: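 Endogenous transcription factor activity in human liver HepG2 cells is tracked via a cis-element-driven reporter within a multiplexed set. mRNA induction is read by RT-PCR and capillary electrophoresis after 24 h, with DMSO as baseline.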

[6] = ATG_Oct_MLP_CIS: Attagene CIS-FACTORIAL HepG2 Assay for human Octamer-Binding Transcription Factor (Oct) (AID 2282993); settings: HepG2 Attagene cis-factorial Oct reporter, mRNA; actives raise or lower the signal
Summary of the method: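 After 24 h compound exposure, transfected HepG2 cells were lysed for total RNA; reporter-specific cDNA was PCR-amplified, fluorescently labelled and sized by capillary electrophoresis. Bidirectional curve fitting used DMSO as baseline.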

[7] = molecular target: Cellular tumor antigen p53 (Homo sapiens) (UniProt P04637); assay: ATG_p53_CIS: Attagene CIS-FACTORIAL HepG2 Assay for human p53 Transcription Factor (AID 2282994); settings: HepG2 p53 cis-element reporter, Attagene mRNA; actives raise or lower the signal
Sequence of Cellular tumor antigen p53 (Homo sapiens) (P04637 whole entry, looked up, the tested form may be a part): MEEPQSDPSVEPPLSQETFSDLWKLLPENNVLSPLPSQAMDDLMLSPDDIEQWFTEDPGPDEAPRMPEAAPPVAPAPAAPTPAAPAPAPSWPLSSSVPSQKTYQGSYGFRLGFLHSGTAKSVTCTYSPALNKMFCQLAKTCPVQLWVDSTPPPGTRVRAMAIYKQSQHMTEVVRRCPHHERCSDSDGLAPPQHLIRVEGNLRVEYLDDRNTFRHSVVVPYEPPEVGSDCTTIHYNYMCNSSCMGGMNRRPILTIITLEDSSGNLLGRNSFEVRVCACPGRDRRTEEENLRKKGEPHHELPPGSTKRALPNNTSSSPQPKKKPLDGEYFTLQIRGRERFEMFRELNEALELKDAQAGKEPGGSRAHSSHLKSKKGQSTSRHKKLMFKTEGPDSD
Summary of the method: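 Steps: transfect HepG2 with multiplexed cis reporter constructs; dose chemicals 24 h; extract RNA, reverse-transcribe, PCR-amplify reporter sequences; FAM-label, HpaI-digest, resolve fragments by CE. Activity fitted both directions relative to DMSO.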

[8] = BSK_3C_TissueFactor: BioMAP Diversity Plus: 3C Assay for Tissue Factor Biomarker Activity (AID 2282997); settings: BioMAP 3C HUVEC, tissue factor biomarker readout; actives raise or lower the signal
Summary of the method: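 Tissue factor on primary human umbilical vein endothelium was read by ELISA 24 h after dosing, gain or loss relative to DMSO. Cytotoxicity ran alongside via SRB (0.1%, TCA-fixed, 560 nm).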

[9] = BSK_3C_uPAR: BioMAP Diversity Plus: 3C Assay for Urokinase-type plasminogen activator receptor (uPAR) Biomarker Activity (AID 2282998); settings: BioMAP 3C HUVEC, uPAR biomarker ELISA; actives raise or lower the signal
Summary of the method: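 Values derive from bidirectional curve fitting relative to DMSO, which served as baseline of activity. uPAR was measured by ELISA in human umbilical vein endothelial primary cultures 24 h after compound addition.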

[10] = BSK_3C_VCAM1: BioMAP Diversity Plus: 3C Assay for Vascular cell adhesion molecule 1 (VCAM1) Biomarker Activity (AID 2282999); settings: BioMAP 3C HUVEC, VCAM1 ELISA, cytokine-stimulated; actives raise or lower the signal
Summary of the method: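 HUVEC primary cells, 24 h compound exposure; VCAM-1 by ELISA; gain/loss of signal fitted bidirectionally vs DMSO baseline.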

[11] = BSK_4H_Eotaxin3: BioMAP Diversity Plus: 4H Assay for Eotaxin 3 Biomarker Activity (AID 2283000); settings: primary human endothelial cells (HUVEC); actives raise or lower the signal
Summary of the method: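 Human umbilical vein endothelial cells (BSK_4H system) dosed with test chemical; Eotaxin-3 (CCL26) measured by ELISA 24 h after dosing. Bidirectional curve fitting relative to DMSO negative control as baseline.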

[12] = molecular target: human Peroxisome Proliferator-activated Receptor alpha (PPARa), PPARA (gene 5465) (UniProt Q07869); assay: ATG_PPARa_TRANS: Attagene TRANS-FACTORIAL HepG2 Assay for human Peroxisome Proliferator-activated Receptor alpha (PPARa) (AID 2283001; active = hit-call score of the fitted dose curve at least 0.9, where 1 is the maximum)
Sequence of human Peroxisome Proliferator-activated Receptor alpha (PPARa), PPARA (gene 5465) (Q07869 whole entry, looked up): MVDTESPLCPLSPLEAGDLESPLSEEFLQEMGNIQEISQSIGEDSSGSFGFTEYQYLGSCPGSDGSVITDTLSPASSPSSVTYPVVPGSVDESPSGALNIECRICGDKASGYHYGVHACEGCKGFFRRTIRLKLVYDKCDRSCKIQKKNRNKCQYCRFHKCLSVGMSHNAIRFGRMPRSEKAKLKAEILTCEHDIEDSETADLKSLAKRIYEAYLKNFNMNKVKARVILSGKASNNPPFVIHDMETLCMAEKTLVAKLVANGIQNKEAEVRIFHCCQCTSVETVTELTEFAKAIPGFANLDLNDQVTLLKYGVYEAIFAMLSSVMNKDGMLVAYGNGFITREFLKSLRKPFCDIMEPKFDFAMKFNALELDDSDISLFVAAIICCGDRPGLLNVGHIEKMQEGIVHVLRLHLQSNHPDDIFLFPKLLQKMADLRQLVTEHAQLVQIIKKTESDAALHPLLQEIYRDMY
Summary of the method: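 HepG2, transient MRTU transfection, 24 h treatment. RT-PCR → FAM labelling → capillary electrophoresis. Fit vs DMSO, positive direction.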

[13] = read-out: Intercellular Adhesion Molecule 1 (ICAM1), ICAM1 (gene 3383); assay: BSK_3C_ICAM1: BioMAP Diversity Plus: 3C Assay for Intercellular Adhesion Molecule 1 (ICAM1) Biomarker Activity (AID 2283003); settings: primary human endothelial cells (HUVEC); actives raise or lower the signal
Summary of the method: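 Chemicals are dosed onto primary human umbilical vein endothelium (3C system). After 24 h, ICAM-1 is measured by ELISA, and responses are fitted bidirectionally relative to DMSO.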

[14] = BSK_3C_Proliferation: Cell Proliferation Assessment in the BioMAP Diversity Plus: 3C Assay (AID 2283006); settings: primary human endothelial cells (HUVEC);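 for AC50: potency may reflect either rise or fall in cell number versus DMSO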
Summary of the method: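 Cells (human umbilical vein endothelial, sub-confluent) receive test chemical; after 48 h they are fixed in 10% trichloroacetic acid, stained with 0.1% SRB and read at 560 nm. Activity is referenced to DMSO, fitting increases and decreases.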

[15] = molecular target: Peroxisome proliferator-activated receptor gamma (Homo sapiens) (UniProt P37231); assay: ATG_PPARg_TRANS: Attagene TRANS-FACTORIAL HepG2 Assay for human Peroxisome Proliferator-activated Receptor-gamma (PPARg) (AID 2283007; active = hit-call score of the fitted dose curve at least 0.9, where 1 is the maximum)
Sequence of Peroxisome proliferator-activated receptor gamma (Homo sapiens) (P37231 whole entry, looked up, the tested form may be a part): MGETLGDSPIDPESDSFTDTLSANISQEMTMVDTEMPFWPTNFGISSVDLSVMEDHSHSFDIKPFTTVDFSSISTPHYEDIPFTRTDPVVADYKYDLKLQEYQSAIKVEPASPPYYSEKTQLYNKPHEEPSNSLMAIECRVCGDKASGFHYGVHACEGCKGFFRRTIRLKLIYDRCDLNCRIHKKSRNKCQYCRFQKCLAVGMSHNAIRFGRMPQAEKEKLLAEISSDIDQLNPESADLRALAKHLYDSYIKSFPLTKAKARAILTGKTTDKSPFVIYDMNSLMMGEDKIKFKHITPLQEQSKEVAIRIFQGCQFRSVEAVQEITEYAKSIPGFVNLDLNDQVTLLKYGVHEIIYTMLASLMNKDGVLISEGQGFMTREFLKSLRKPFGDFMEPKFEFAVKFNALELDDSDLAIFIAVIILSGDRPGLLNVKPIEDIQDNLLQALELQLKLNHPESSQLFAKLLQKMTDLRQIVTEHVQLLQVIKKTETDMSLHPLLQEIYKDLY
Summary of the method: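 Transient transfection of HepG2 with GAL4-UAS-driven reporter units; chemical dosing 24 h; total RNA → oligo(dT) RT → PCR with reporter primers → 6-FAM primer extension → HpaI digest 2 h 37 C → capillary electrophoresis. Positive direction vs DMSO.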

[16] = molecular target: human Retinoic Acid Receptor gamma (RARg), RARG (gene 5916) (UniProt P13631); assay: ATG_RARg_TRANS: Attagene TRANS-FACTORIAL HepG2 Assay for human Retinoic Acid Receptor gamma (RARg) (AID 2283009; active = hit-call score of the fitted dose curve at least 0.9, where 1 is the maximum)
Sequence of human Retinoic Acid Receptor gamma (RARg), RARG (gene 5916) (P13631 whole entry, looked up, the tested form may be a part): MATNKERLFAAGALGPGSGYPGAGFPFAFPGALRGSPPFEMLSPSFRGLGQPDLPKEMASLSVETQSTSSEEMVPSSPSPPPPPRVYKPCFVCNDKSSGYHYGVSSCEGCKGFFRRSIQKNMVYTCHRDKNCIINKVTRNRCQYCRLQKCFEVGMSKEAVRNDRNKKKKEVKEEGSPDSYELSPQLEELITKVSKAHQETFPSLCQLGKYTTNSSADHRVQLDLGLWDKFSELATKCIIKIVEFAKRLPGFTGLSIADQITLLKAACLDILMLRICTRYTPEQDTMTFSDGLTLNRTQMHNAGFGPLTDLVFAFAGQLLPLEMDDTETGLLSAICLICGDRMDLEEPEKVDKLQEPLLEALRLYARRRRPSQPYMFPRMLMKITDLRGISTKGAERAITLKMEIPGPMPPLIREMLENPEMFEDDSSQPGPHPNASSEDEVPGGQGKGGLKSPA
Summary of the method: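 TRANS format measured activity of exogenous NR-GAL4 fusion (RARg) in transfected HepG2 liver cells after 24 h dosing. Induced reporter RNA was detected by RT-PCR/capillary electrophoresis fluorescence, analysed in the positive direction against DMSO.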

[17] = molecular target: human Peroxisome Proliferator-activated Receptor delta (PPARd), PPARD (gene 5467) (UniProt Q03181); assay: ATG_PPARd_TRANS: Attagene TRANS-FACTORIAL HepG2 Assay for human Peroxisome Proliferator-activated Receptor delta (PPARd) (AID 2283002; active = hit-call score of the fitted dose curve at least 0.9, where 1 is the maximum)
Sequence of human Peroxisome Proliferator-activated Receptor delta (PPARd), PPARD (gene 5467) (Q03181 whole entry, looked up, the tested form may be a part): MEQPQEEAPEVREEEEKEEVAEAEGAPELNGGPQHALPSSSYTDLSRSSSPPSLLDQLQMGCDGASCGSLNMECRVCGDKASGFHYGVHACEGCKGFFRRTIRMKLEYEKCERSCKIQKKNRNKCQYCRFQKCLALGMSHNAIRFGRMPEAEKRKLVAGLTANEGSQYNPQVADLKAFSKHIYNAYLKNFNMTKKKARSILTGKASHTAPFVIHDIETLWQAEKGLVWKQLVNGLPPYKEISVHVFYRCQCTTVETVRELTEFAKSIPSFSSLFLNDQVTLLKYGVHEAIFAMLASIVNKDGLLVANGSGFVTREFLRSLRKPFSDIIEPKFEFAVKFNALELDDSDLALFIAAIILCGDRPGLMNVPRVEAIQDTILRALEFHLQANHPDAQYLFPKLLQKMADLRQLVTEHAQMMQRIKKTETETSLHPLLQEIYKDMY
Summary of the method: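 Fluorescence from capillary electrophoresis of labelled RT-PCR reporter fragments gives the signal; DMSO sets baseline. Cells: HepG2 transiently carrying GAL4-UAS reporter units plus chimeric nuclear receptor-Gal4 proteins, exposed to chemicals for 24 h.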

[18] = molecular target: Nuclear receptor subfamily 1 group I member 2 (Homo sapiens) (UniProt O75469); assay: ATG_PXR_TRANS: Attagene TRANS-FACTORIAL HepG2 Assay for human Pregnane X Receptor (PXR) (AID 2283008; active = hit-call score of the fitted dose curve at least 0.9, where 1 is the maximum)
Sequence of Nuclear receptor subfamily 1 group I member 2 (Homo sapiens) (O75469 whole entry, looked up, the tested form may be a part): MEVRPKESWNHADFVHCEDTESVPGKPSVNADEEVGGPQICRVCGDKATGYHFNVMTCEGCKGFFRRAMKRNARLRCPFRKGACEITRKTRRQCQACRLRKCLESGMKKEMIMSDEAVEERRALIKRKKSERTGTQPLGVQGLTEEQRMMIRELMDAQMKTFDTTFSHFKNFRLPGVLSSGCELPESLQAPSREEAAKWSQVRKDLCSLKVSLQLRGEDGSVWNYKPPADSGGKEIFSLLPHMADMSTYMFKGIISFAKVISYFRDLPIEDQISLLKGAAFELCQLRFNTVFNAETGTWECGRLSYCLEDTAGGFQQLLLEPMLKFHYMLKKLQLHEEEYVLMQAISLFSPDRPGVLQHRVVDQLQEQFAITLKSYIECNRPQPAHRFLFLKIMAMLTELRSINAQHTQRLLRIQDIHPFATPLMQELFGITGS
Summary of the method: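 HepG2 transfected (FuGene 6) with GAL4-UAS reporter units + PXR-Gal4 chimera; dosed 24 h. Total RNA → oligo(dT) RT → PCR → 6-FAM primer extension → HpaI cut → CE. Gain-of-signal vs DMSO.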

[19] = molecular target: human Retinoic Acid Receptor beta (RARb), RARB (gene 5915) (UniProt P10826); assay: ATG_RARb_TRANS: Attagene TRANS-FACTORIAL HepG2 Assay for human Retinoic Acid Receptor beta (AID 2283004; active = hit-call score of the fitted dose curve at least 0.9, where 1 is the maximum)
Sequence of human Retinoic Acid Receptor beta (RARb), RARB (gene 5915) (P10826 whole entry, looked up, the tested form may be a part): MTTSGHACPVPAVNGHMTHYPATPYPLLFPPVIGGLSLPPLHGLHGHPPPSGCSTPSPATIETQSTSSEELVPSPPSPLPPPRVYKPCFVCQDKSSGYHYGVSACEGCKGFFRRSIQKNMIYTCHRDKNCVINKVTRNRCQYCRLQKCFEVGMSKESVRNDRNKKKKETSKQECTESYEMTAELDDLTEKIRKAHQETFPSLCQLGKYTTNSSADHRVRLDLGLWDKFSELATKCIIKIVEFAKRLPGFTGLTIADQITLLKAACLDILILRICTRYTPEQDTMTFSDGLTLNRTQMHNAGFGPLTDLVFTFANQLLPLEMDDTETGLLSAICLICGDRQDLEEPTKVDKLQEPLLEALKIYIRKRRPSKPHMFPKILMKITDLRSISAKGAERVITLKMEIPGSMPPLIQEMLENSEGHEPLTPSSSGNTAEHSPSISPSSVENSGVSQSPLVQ
Summary of the method: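 Induction of reporter mRNA from a chimeric RARb-Gal4 construct was measured by RT-PCR, FAM labelling, HpaI digestion and capillary electrophoresis. Measurements followed 24 h compound treatment of transiently transfected human HepG2 liver cells, with DMSO as baseline.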

[20] = molecular target: Retinoic acid receptor alpha (Homo sapiens) (UniProt P10276); assay: ATG_RARa_TRANS: Attagene TRANS-FACTORIAL HepG2 Assay for human Retinoic Acid Receptor alpha (RARa) (AID 2283005; active = hit-call score of the fitted dose curve at least 0.9, where 1 is the maximum)
Sequence of Retinoic acid receptor alpha (Homo sapiens) (P10276 whole entry, looked up, the tested form may be a part): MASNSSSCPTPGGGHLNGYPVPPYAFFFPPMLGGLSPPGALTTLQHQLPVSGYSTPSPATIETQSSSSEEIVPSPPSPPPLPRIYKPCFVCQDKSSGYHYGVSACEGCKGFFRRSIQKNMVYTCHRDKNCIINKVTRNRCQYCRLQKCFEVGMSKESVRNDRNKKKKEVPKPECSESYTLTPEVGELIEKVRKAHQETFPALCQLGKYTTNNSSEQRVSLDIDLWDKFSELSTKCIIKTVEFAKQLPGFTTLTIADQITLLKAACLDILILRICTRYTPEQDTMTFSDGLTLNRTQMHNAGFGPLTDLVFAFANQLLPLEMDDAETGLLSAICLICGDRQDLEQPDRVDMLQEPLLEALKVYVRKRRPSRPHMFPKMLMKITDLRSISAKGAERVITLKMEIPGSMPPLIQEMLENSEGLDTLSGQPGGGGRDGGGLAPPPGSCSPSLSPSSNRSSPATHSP
Summary of the method: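 HepG2 transiently transfected with multiplex GAL4-UAS reporter units including a human RARa–GAL4 chimera; 24 h compound exposure. Reporter mRNA quantified by RT-PCR, 6-FAM labeling and capillary electrophoresis; gain of signal versus DMSO.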

Measured: AC50

O=C(O)C(F)(F)C(F)(F)C(F)(F)C(=O)O
active: [15] 84.1 µM
not listed: [17] | [18] | [19] | [20]
inactive: all other assays above

COc1ccccc1C=O
inactive: [1] | [2] | [3] | [4] | [5] | [6] | [7] | [12] | [17]

CCOC(=O)CC(=O)C(F)(F)C(F)(F)F
not listed: [12] | [17] | [19] | [20]
inactive: all other assays above

CCCCCCCCCCCCC[N+](C)(C)Cc1ccccc1
active: [5] 4.37 µM
not listed: [8] | [9] | [10] | [11] | [13] | [14] | [16]
inactive: all other assays above

O=C(c1ccccc1)c1ccc(O)cc1O
active: [5] 66.8 µM | [15] 42.5 µM
not listed: [17] | [20]
inactive: all other assays above

OC(O)C(F)(F)C(F)(F)F
active: [4] 127 µM | [5] 93.6 µM | [7] 121 µM
not listed: [16] | [17] | [18] | [19] | [20]
inactive: all other assays above

CCN=C1C=CC(=C(c2ccc(N(CC)CC)cc2)c2ccc(N(CC)CC)cc2)c2ccccc21
inactive: [2] | [3] | [4] | [15] | [18]
active: [1] 1.04 µM | [5] 0.0811 µM | [6] 0.566 µM | [7] 0.917 µM | [8] 1.96 µM and 1.79 µM | [9] 3.95 µM and 1.39 µM | [10] 2.64 µM and 2.81 µM | [11] 1.74 µM | [13] 3.69 µM and 3.76 µM | [14] 888 nM and 871 nM
